Measurements reported in PubChem BioAssay AID1159580 (chemical genetic matrix, 2015).
Where “and” joins values, the source holds several entries; their conditions need not be identical. Equal entries are not always repeated. The campaign covered roughly 5,500 compounds. About 2,000 (36%) were called active. About 18% were inconclusive and are not listed. Rule as the data show it: active = normalized growth mostly below about 0.91 (no sharp cut-off); inconclusive = no clear call, values can overlap the other calls; inactive = mostly above about 0.92. The list shows a part of the results.

Assay: chemical genetic growth profiling, strain panel (AID 1159580);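 also: tested at 20 µM; growth read once vehicle control cultures reached saturation at 30 °C; 1 = growth at the plate median or of vehicle wells; lower values mean less growth of the strain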
Settings: S. cerevisiae deletion strains, growth OD

Measured: normalized growth

NS(=O)(=O)c1cc2c(cc1Cl)NC=NS2(=O)=O
inactive: locus YAL013W, strain DEP1, active compounds read low 1 | locus YAL021C, strain ccr4, active compounds read low 0.984 | locus YAL026C, strain drs2, active compounds read low 1.01 | locus YAL030W, strain snc1, active compounds read low 1 | locus YAL040C, strain CLN3, active compounds read low 1 | locus YBL061C, strain skt5, active compounds read low 1 | locus YBR009C, strain hhf1, active compounds read low 0.983 | locus YBR021W, strain FUR4, active compounds read low 1 | locus YBR023C, strain chs3, active compounds read low 1 | locus YBR171W, strain sec66, active compounds read low 1 | locus YBR229C, strain ROT2, active compounds read low 1 | locus YBR231C, strain swc5, active compounds read low 0.973 | locus YBR279W, strain paf1, active compounds read low 0.997 | locus YCL011C, strain gbp2, active compounds read low 1 | locus YCL016C, strain dcc1, active compounds read low 0.999 | locus YCL029C, strain bik1, active compounds read low 0.997 | locus YCL061C, strain MRC1 (second series), active compounds read low 1 | locus YCL061C, strain MRC1, active compounds read low 1.01 | locus YCL069W, strain vba3, active compounds read low 1.01 | locus YCR088W, strain abp1, active compounds read low 0.995 | locus YDL005C, strain med2, active compounds read low 0.997 | locus YDL035C, strain GPR1, active compounds read low 1.02 | locus YDL040C, strain nat1, active compounds read low 1 | locus YDL074C, strain BRE1, active compounds read low 1.01 | locus YDL101C, strain DUN1, active compounds read low 1.01 | locus YDL134C, strain PPH21, active compounds read low 1 | locus YDL185W, strain tfp1, active compounds read low 0.974 | locus YDL192W, strain arf1, active compounds read low 1 | locus YDR001C, strain nth1, active compounds read low 1.03 | locus YDR069C, strain doa4, active compounds read low 1 | locus YDR101C, strain arx1, active compounds read low 0.996 | locus YDR137W, strain rgp1, active compounds read low 0.999 | locus YDR150W, strain NUM1, active compounds read low 1.01 | locus YDR159W, strain sac3, active compounds read low 1 | locus YDR162C, strain NBP2, active compounds read low 1.02 | locus YDR195W, strain ref2 0.93 | locus YDR297W, strain sur2, active compounds read low 1 | locus YDR318W, strain mcm21, active compounds read low 1 | locus YDR334W, strain swr1, active compounds read low 1 | locus YDR335W, strain msn5, active compounds read low 1.02 | locus YDR388W, active compounds read low 0.997 | locus YDR392W, strain spt3, active compounds read low 1 | locus YDR502C, strain sam2, active compounds read low 1.01 | locus YEL003W, strain gim4, active compounds read low 0.99 | locus YEL037C, strain rad23, active compounds read low 0.999 | locus YEL061C, strain CIN8 (second series), active compounds read low 1.02 | locus YEL061C, strain CIN8, active compounds read low 1 | locus YER002W, strain NOP16, active compounds read low 0.975 | locus YER015W, strain faa2, active compounds read low 1.01 | locus YER016W, strain bim1, active compounds read low 1.01 | locus YER110C, active compounds read low 0.986 | locus YER111C, strain swi4, active compounds read low 0.99 | locus YER155C, strain BEM2 (second series), active compounds read low 0.963 | locus YER155C, strain BEM2, active compounds read low 1 | locus YER167W, strain BCK2, active compounds read low 1.03 | locus YFR010W, strain ubp6, active compounds read low 1.02 | locus YGL078C, strain dbp3, active compounds read low 1 | locus YGL086W, strain mad1, active compounds read low 1 | locus YGL167C, strain pmr1, active compounds read low 0.993 | locus YGL173C, strain kem1, active compounds read low 0.989 | locus YGL227W, strain vid30, active compounds read low 0.988 | locus YGL240W, strain doc1, active compounds read low 0.988 | locus YGL248W, strain PDE1, active compounds read low 1.01 | locus YGL253W, strain hxk2, active compounds read low 1.03 | locus YGR078C, strain PAC10, active compounds read low 1.01 | locus YGR135W, strain pre9, active compounds read low 0.998 | locus YGR229C, strain SMI1, active compounds read low 1.02 | locus YGR252W, strain gcn5, active compounds read low 1.02 | locus YHR013C, strain ard1, active compounds read low 0.966 | locus YHR027C, strain rpn1, active compounds read low 1 | locus YHR030C, strain SLT2, active compounds read low 1.01 and 0.954 | locus YHR079C, strain IRE1 (second series), active compounds read low 1 | locus YHR079C, strain IRE1, active compounds read low 0.965 | locus YHR094C, strain hxt1, active compounds read low 0.995 | locus YHR129C, strain ARP1, active compounds read low 1 | locus YHR142W, strain chs7, active compounds read low 1.02 | locus YHR200W, strain rpn10, active compounds read low 0.993 | locus YIL066C, strain RNR3, active compounds read low 1.02 | locus YIL073C, strain SPO22, active compounds read low 1.03 | locus YIL125W, strain kgd1, active compounds read low 1 | locus YIR030C, strain dcg1, active compounds read low 0.99 | locus YJL092W, strain hpr5, active compounds read low 1.01 | locus YJL095W, strain BCK1 (second series), active compounds read low 1 | locus YJL095W, strain BCK1, active compounds read low 1.02 and 0.975 | locus YJL115W, strain asf1, active compounds read low 1.01 | locus YJL129C, strain trk1, active compounds read low 1.02 | locus YJL134W, strain LCB3, active compounds read low 1 | locus YJL154C, strain vps35, active compounds read low 0.989 | locus YJL164C, strain tpk1, active compounds read low 1 | locus YJL166W, strain qcr8, active compounds read low 0.985 | locus YJL168C, strain set2, active compounds read low 0.995 | locus YJL187C, strain SWE1 (second series), active compounds read low 1.03 | locus YJL187C, strain SWE1, active compounds read low 1.01 | locus YJR043C, strain POL32, active compounds read low 0.996 | locus YJR066W, strain TOR1, active compounds read low 0.973
